Screens as filed in PubChem BioAssay.
The list is not random: actives were taken first. Their share in the collection is about 11%.
VDR inhibitor: blocks the human vitamin D receptor | P11473 | 0.93% of 400,000 active | Potency, µM, inactives show max response, negative = inhibition, hits mostly inhibitors | VDR-SRC2-3 peptide fluorescence polarization, 2 h | AID 504847; further: on the % scale 0 is the no-effect control and ±100 the full control effect
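FP read-out; VDR + SRC2-3 coactivator peptide; 23 nl compound by pintool; 2 h RT incubation; reagents held at 4 deg C, protected from light.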
BAZ2B block: BAZ2B (human) inhibition. AlphaScreen BAZ2B-H3K14Ac peptide displacement. AID 504333. Q9UIF8. 4.4% of 360,000 active. Potency, µM (top dose mostly 114 µM), for the others: top-dose activity change, negative = inhibition, hits mostly inhibitors; further: on the % scale 0 is the no-effect control and ±100 the full control effect; nearly all actives have a fitted effect of over 60% in size
Target sequence (Q9UIF8 whole entry, looked up): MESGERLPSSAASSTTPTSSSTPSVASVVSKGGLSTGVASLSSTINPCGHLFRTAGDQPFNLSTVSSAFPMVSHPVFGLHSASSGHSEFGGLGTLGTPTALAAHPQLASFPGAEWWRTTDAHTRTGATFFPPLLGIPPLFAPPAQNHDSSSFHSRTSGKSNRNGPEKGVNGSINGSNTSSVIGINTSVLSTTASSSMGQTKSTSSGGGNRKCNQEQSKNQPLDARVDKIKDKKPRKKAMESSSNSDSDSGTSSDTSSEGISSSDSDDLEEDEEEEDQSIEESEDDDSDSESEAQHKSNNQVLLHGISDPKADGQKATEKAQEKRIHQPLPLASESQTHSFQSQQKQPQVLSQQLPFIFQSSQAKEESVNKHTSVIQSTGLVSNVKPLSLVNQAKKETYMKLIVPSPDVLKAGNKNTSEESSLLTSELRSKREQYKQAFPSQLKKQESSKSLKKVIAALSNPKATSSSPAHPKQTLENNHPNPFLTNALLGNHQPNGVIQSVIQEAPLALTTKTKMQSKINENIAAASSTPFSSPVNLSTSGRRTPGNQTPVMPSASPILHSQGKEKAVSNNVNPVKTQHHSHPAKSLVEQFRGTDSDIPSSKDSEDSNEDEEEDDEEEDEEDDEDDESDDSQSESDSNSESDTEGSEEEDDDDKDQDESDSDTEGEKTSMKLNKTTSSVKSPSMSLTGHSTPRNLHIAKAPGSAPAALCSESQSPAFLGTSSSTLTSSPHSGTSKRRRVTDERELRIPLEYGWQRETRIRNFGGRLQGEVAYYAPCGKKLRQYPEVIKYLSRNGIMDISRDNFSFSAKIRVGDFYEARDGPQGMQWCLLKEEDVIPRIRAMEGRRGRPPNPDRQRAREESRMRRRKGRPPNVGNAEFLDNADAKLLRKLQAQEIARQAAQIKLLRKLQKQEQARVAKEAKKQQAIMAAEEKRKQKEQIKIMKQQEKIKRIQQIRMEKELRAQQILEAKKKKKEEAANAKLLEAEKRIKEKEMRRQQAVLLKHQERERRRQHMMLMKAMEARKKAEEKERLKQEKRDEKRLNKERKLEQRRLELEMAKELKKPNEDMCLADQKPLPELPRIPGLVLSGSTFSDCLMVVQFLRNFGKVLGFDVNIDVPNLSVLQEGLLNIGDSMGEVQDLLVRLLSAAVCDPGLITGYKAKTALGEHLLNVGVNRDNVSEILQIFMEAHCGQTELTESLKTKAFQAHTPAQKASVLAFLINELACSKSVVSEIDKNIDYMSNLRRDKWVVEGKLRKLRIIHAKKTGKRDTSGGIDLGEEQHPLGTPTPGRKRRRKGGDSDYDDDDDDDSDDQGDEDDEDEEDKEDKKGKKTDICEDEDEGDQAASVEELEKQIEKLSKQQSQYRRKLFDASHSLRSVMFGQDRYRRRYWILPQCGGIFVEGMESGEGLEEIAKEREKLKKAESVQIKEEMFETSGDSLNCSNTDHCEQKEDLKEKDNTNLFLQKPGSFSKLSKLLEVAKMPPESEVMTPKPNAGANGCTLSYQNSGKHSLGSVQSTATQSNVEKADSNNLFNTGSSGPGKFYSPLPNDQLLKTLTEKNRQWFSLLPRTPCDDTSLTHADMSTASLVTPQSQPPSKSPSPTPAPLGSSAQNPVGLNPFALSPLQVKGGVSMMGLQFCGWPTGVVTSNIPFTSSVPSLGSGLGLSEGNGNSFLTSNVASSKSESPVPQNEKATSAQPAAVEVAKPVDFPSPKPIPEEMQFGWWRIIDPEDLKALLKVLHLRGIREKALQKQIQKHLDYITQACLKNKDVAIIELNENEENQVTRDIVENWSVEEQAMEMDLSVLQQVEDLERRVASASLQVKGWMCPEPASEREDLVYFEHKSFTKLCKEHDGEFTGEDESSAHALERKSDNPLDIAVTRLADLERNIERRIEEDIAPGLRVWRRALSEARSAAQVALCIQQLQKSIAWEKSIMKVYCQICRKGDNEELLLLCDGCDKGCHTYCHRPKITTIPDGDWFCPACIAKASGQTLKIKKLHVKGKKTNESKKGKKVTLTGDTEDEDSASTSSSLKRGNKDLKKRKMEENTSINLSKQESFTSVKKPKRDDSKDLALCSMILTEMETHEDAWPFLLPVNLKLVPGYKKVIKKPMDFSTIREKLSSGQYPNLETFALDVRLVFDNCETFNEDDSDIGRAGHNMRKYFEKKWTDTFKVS
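AlphaScreen displacement: compounds (up to 110uM) incubated 30 min at room temperature with a preformed 50 nM BAZ2B/50 nM biotinylated H3K14Ac peptide complex in PBS pH 7.4 with Tween-20. Donor and acceptor beads at 10 ug/mL final added, 20 min light-protected before reading.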
JMJD2A Tudor inh: blocks the human JMJD2A Tudor domain; O75164; AlphaScreen JMJD2A-Tudor / H3K4me3 peptide binding; Potency, µM (doses to about 114 µM), for the others: top-dose activity change, negative = inhibition, most hits filed as inhibitors; 4.4% of 390,000 active; further: on the % scale 0 is the no-effect control and ±100 the full control effect; nearly all actives have a fitted effect of over 50% in size
PLK1 PBD inh: blocks phosphopeptide binding to human PLK1 polo-box domain; P53350; Plk1 PBD binding of FITC phosphopeptide, fluorescence polarization; Potency, µM, inactives show max response, negative = inhibition, actives largely listed as inhibitors; 2.8% of 360,000 active; further: series mostly up to about 57 µM; on the % scale 0 is the no-effect control and ±100 the full control effect; nearly all actives have a fitted effect of over 65% in size
HP1b chromo inh: HP1-beta chromodomain-methylated histone interaction inhibition; P83916; Potency, µM (doses to about 114 µM), without a hit: at the highest dose activity change, negative = inhibition, usual class: inhibitors; 0.56% of 390,000 active; AlphaScreen HP1-beta / biotin-H3K9me3 peptide binding; further: nearly all actives have a fitted effect of over 70% in size
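AlphaScreen: HP1-beta (50 nM) preformed 30 min with biotin-H3(1-18)K9me3 peptide (50 nM) in PBS pH 7.4, 0.01% Tween-20. Compound added for 30 min at RT, then streptavidin donor/nickel chelate acceptor beads (10 ug/mL) for 30 min.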
G9a block: blocks human histone lysine methyltransferase G9a; Q96KQ7; 8.8% of 350,000 active; Potency, µM (series often up to 102 µM), inactives show at the highest dose activity, negative = inhibition, hits mostly inhibitors; AID 504332; G9a H3K9 monomethylation, AlphaScreen, 2 h; further: on the % scale 0 is the no-effect control and ±100 the full control effect; nearly all actives have a fitted effect of over 75% in size
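Using a bead-based AlphaScreen, monomethylated H3K9 product from 2 h room-temperature reactions (G9a 20 nM, peptide 500 nM, SAM 20 uM) was detected with 0.5 ug/mL rabbit anti-H3K9me1 antibody.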
Starred values were filed as active, the others as inactive; [ ] = dose if it differs, or a comment. The call rests on the fitted dose curve; in most records, active means well fitted curve in the direction sought with a large enough effect; inconclusive means small, poorly fitted or top-dose-only effect, or another doubt; inactive means no such curve, though single readings can be large; an effect the other way counts as inactive or inconclusive. Potency means the concentration at half of the fitted maximal effect.

Screening O=C(O)c1cc(-c2ccccc2)n[nH]1 returned VDR inhibitor 0%, BAZ2B block 8%, JMJD2A Tudor inh -6%, HP1b chromo inh 50% and G9a block 13%[59 µM].
COc1ccc(NC(=O)COC(=O)c2ccc(S(=O)(=O)N(C)c3ccccc3OC)cc2)cc1 was read as VDR inhibitor 5%, JMJD2A Tudor inh -13%, PLK1 PBD inh 2% and HP1b chromo inh 39%.
`CCc1c(C)sc(NC(=O)Cn2nc(C)c([N+](=O)[O-])c2C)c1C(N)=O` gave VDR inhibitor inconclusive, BAZ2B block -31%, JMJD2A Tudor inh -19%, PLK1 PBD inh 6µM*, HP1b chromo inh inconclusive and G9a block 3.5µM*.
CC(=O)N1c2ccc(S(=O)(=O)N3CCCCC3)cc2CC1C(=O)NCc1ccc(N(C)C)cc1 (stereo not given) was read as VDR inhibitor -23%, BAZ2B block -34%, JMJD2A Tudor inh 28µM*, PLK1 PBD inh 21µM*, HP1b chromo inh -14% and G9a block 40µM*.
Screening CC(=O)c1ccc(N2Cc3ccccc3C3(CCOCC3)C2=N)cc1 returned VDR inhibitor inconclusive, BAZ2B block -25%, JMJD2A Tudor inh -5%, PLK1 PBD inh 2%, HP1b chromo inh 37% and G9a block 56µM*.
Screening O=c1ccc2ccccc2n1Cc1cccc(F)c1 returned VDR inhibitor -27%, BAZ2B block 2%, JMJD2A Tudor inh 4%, PLK1 PBD inh -6%, HP1b chromo inh 59% and G9a block 4%.
Screening O=C1CCCC2=C1C1(CCSC1)N=C(Nc1nc3ccccc3o1)N2 (stereo not given) returned JMJD2A Tudor inh -2%.
O=C(Nc1ccccc1)c1ccc2snnc2c1 was read as VDR inhibitor inconclusive, BAZ2B block 0%, JMJD2A Tudor inh inconclusive, PLK1 PBD inh 27µM*, HP1b chromo inh -17%[57 µM] and G9a block 1%.
Screening COc1ccc2c(c1)C(=O)[C@H](OC(=O)N[C@H](C)C1CCCCC1)[C@@H](c1ccc(OC)c(Br)c1)O2 returned VDR inhibitor 0%.
For CC1CCc2nc3ncn(Cc4ccccc4F)c(=O)c3cc2C1 (stereo not given) the results were VDR inhibitor -1%, BAZ2B block -2%, JMJD2A Tudor inh -13%, HP1b chromo inh 16%[57 µM] and G9a block 14%[59 µM].
For C#CCSc1nsc(SCC#C)c1C#N the results were VDR inhibitor -13%, BAZ2B block -39%, JMJD2A Tudor inh 56µM*, PLK1 PBD inh inconclusive, HP1b chromo inh inconclusive and G9a block -21%[12.7 µM].
CNc1nc2c(c(=O)n(C)c(=O)n2C)n1Cc1ccccc1 was read as VDR inhibitor -14%, BAZ2B block 0%, JMJD2A Tudor inh -23%, PLK1 PBD inh -5%, HP1b chromo inh 44% and G9a block 23%[59 µM].
COc1ccc(CN2C(=O)CN=C2Nc2cccc(C)c2C)cc1 was read as VDR inhibitor -4%, BAZ2B block inconclusive, JMJD2A Tudor inh -23%, PLK1 PBD inh -2%, HP1b chromo inh 24% and G9a block 56µM*.
`c1ccc(-c2csc(Nc3ccc4c(c3)OCCO4)n2)cc1` gave VDR inhibitor -20%, BAZ2B block 50µM*, JMJD2A Tudor inh 71µM*, PLK1 PBD inh 0%, HP1b chromo inh -52% and G9a block 11µM*.
